In ChEMBL document CHEMBL3988442, “University of Dundee, Small-Polar-MMV Screening Library” (2021):
In all, about 48,000 compounds went through this assay and about 13,000 (27%) showed an effect of 50% or more. This is one part of the list.

Test system: Wolbachia pipientis
Assay: Anti-Wolbachia Cell-Based Screen
Assay type: functional
Parameters: scale not given: in the data most compounds retested in dose-response had high values
Conditions: 5 µM

| SMILES | Percent Effect [%] |
| --- | --- |
| CC(C)Cn1ccnc1CNC(=O)NC(C)(C)c1nccs1 | 4.874 |
| CCOc1ccc(C(=O)CCC(=O)NCc2csc(N)n2)cc1C | 5.175 |
| Cc1cnc(CNC(=O)NC2CCCN(c3ccccc3F)C2)s1 (stereo unspecified) | -4.354 |
| COc1ccnc(N2CCC(OCCN3CCCCC3)C2)n1 (stereo unspecified) | -2.392 |
| COc1c(C2CCCN2c2ncnc3sccc23)c(C)nn1C (stereo unspecified) | -10.8 |
| Cc1cc(NC(=O)CN2CCN(c3nccs3)C(C)C2)n(C)n1 (stereo unspecified) | -9.576 |
| CC(=O)c1ccc(C(=O)N2CCC(c3cc(O)nc(C)n3)CC2)s1 | -1.622 |
| Fc1cccc(N2CCCC3(CN(Cc4ccco4)CCO3)C2)c1.O=C(O)C(F)(F)F.O=C(O)C(F)(F)F (stereo unspecified) | -7.933 |
| CCCc1nc(C(=O)N2C[C@H](CO)C[C@H](CN3CCOCC3)C2)cs1 | -13.1 |
| Cn1cc(CN2CC[C@@H]3[C@H]2CCC(=O)N3c2ccccc2)cn1.O=C(O)C(F)(F)F | 107.5 |
| COc1ccsc1C(=O)N1CCCC1c1c(C)nn(C)c1OC (stereo unspecified) | -20.58 |
| CC(c1ccc(Cl)cc1)N1CCN(CCCS(C)(=O)=O)CC1 (stereo unspecified) | -1.134 |
| Cc1ccc(NCc2ccccc2C#N)cc1-n1cnnn1 | 14 |
| CCc1ccc(S(=O)(=O)NCC2CCN(c3cnccn3)CC2)s1 | 118.2 |
| CC(C)NC(=O)N1CCC2(CC(=O)N(c3ccsc3)C2)C1 (stereo unspecified) | 94 |
| Cc1nc(C)c(C(=O)N2Cc3ccccc3OCC2CN(C)C)o1.Cl.Cl (stereo unspecified) | 85.27 |

| SMILES | Percent Effect [%] |
| --- | --- |
| OCC1(O)CCN(Cc2ccc(-c3cc[nH]n3)s2)CC1 | -3.236 |
| Cc1cc(C2CCCN(Cc3cccnc3)C2)n[nH]1 (stereo unspecified) | -3.647 |
| C=C(C)COc1cccc(C(=O)N(C)C(C)c2c(C)n[nH]c2C)c1 (stereo unspecified) | -12.59 |
| CCc1cnc(CN(C)C2CCN(CCS(C)(=O)=O)C2)o1 (stereo unspecified) | -2.122 |
| COc1ccc(OC)c(C(=O)N2C[C@H]3CC[C@@H]2CN(C)C3)c1 | 19.05 |
| CCOC(=O)C(C)Nc1ccc(CCN2CCOCC2)cc1 (stereo unspecified) | 97.92 |
| CCNC(=O)N(Cc1ccoc1)C1CCCCC1 | -0.3193 |
| Cc1noc(C)c1CN1CC[C@H]2OCC[C@@H](C(=O)NCC3CC3)[C@@H]2C1.O=C(O)C(F)(F)F | -16.42 |
| CSCc1ccc(C(=O)N2CCN(CC(C)O)CC2)cc1 (stereo unspecified) | 99.74 |
| Cc1nccn1-c1cc(CNC(=O)CCNC(=O)OC(C)(C)C)ccn1 | -3.866 |
| Cc1ccc(CN2CC[C@H]3[C@H](CO[C@H]3CN(C)C)C2)o1.O=C(O)C(F)(F)F.O=C(O)C(F)(F)F | -5.785 |
| Cc1nn(C)c(N2CCOCC2)c1CNCc1ccoc1C | 153.8 |
| O=C(NCCn1ccnc1)N1CCN(Cc2ccsc2)CC1 | 102.5 |
| Cc1ccccc1N1CC2(CCN(Cc3nccn3C)C2)CC1=O.O=C(O)C(F)(F)F (stereo unspecified) | 12.68 |
| CCn1cnnc1C1CCN(C(=O)c2cnn(C(C)(C)C)c2)CC1 | 107 |
